Source: ChEMBL document CHEMBL5606458, “ASAP - ZIKV NS2B-NS3 protease fluorescence single point” (2024)
Out of some 2,700 compounds screened, about 160 (5.9%) showed an effect of 50% or more. The entries come from a sample that favours strong results as a whole.

Molecular target: Nonstructural protein 3 (Zika virus) (UniProt A0A024AXB9)
[1] = PRVABC59, Concentration 15.0 uM, Number of replicates 1.0

Chain of Nonstructural protein 3 (Zika virus) (A0A024AXB9 as listed by the source): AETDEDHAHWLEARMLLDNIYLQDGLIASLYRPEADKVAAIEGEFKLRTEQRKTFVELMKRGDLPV

Work on `O=C(NC1CCN(Cc2ccccc2)CC1)c1cc(Cl)ccc1NS(=O)(=O)c1ccc(Oc2ccccc2Cl)cc1` yielded an inhibition [1] of 8.32%.
For `O=Cc1ccc(N2CCC(C(=O)NCc3cc(F)ccc3Br)CC2)cc1`, the inhibition (PRVABC59, Concentration 10.0 uM, Number of replicates 1.0) was 4.33%.
`NC(=O)c1cccc(NC(=O)[C@@H](NC(=O)c2ccc(Oc3ccc(C(F)(F)F)cc3)cc2)c2ccc(OCc3ccccc3)cc2)c1` showed an inhibition (PRVABC59, Concentration 49.5 uM, Number of replicates 2.0, Standard deviation 0.46044521626223894 %) of 6.3%, an inhibition (PRVABC59, Concentration 99.01 uM, Number of replicates 2.0, Standard deviation 0.010097036204057861 %) of 14.7% and an inhibition (PRVABC59, Concentration 198.0 uM, Number of replicates 2.0, Standard deviation 0.34129506399757725 %) of 30.3%.
Molecule `N=C(N)NCCC[C@H](NC(=O)c1nccs1)C(=O)N[C@@H](CCCCN)C(=O)N[C@@H](C(N)=O)c1ccc(OCc2ccc(C(F)(F)F)cc2)cc1` has an inhibition [1] of 91.8%, an inhibition (PRVABC59, Concentration 49.5 uM, Number of replicates 2.0, Standard deviation 0.021859715861266255 %) of 94.6% and an inhibition (PRVABC59, Concentration 49.5 uM, Number of replicates 2.0, Standard deviation 0.024233426369399808 %) of 96.9%. It also gave an inhibition (PRVABC59, Concentration 49.5 uM, Number of replicates 2.0, Standard deviation 0.10948739718766008 %) of 93.8%, an inhibition (PRVABC59, Concentration 49.5 uM, Number of replicates 2.0, Standard deviation 0.1218738502028297 %) of 97.5% and an inhibition (PRVABC59, Concentration 49.5 uM, Number of replicates 2.0, Standard deviation 0.12395624169405596 %) of 92.6%. For the same molecule, the inhibition (PRVABC59, Concentration 49.5 uM, Number of replicates 2.0, Standard deviation 0.12648640130386196 %) was 91.3%, the inhibition (PRVABC59, Concentration 49.5 uM, Number of replicates 2.0, Standard deviation 0.127991549557883 %) was 97.2% and the inhibition (PRVABC59, Concentration 49.5 uM, Number of replicates 2.0, Standard deviation 0.13878114277667186 %) was 95.3%. It also gave an inhibition (PRVABC59, Concentration 49.5 uM, Number of replicates 2.0, Standard deviation 0.18792773988825517 %) of 89.4%, an inhibition (PRVABC59, Concentration 49.5 uM, Number of replicates 2.0, Standard deviation 0.2282484497468692 %) of 91.2% and an inhibition (PRVABC59, Concentration 49.5 uM, Number of replicates 2.0, Standard deviation 0.23805618998274827 %) of 97%. For the same molecule, the inhibition (PRVABC59, Concentration 49.5 uM, Number of replicates 2.0, Standard deviation 0.25515230043791925 %) was 95.5%, the inhibition (PRVABC59, Concentration 49.5 uM, Number of replicates 2.0, Standard deviation 0.3144519047683829 %) was 85.9% and the inhibition (PRVABC59, Concentration 49.5 uM, Number of replicates 2.0, Standard deviation 0.8044343068166325 %) was 87.1%. For the same molecule, the inhibition (PRVABC59, Concentration 49.5 uM, Number of replicates 2.0, Standard deviation 1.112040214687694 %) was 90.3%, the inhibition (PRVABC59, Concentration 49.5 uM, Number of replicates 2.0, Standard deviation 1.1256998397026805 %) was 90.4% and the inhibition (PRVABC59, Concentration 49.5 uM, Number of replicates 2.0, Standard deviation 1.7230548786677078 %) was 84.5%. For the same molecule, the inhibition (PRVABC59, Concentration 49.5 uM, Number of replicates 2.0, Standard deviation 1.876040520916915 %) was 90.3%, the inhibition (PRVABC59, Concentration 49.8 uM, Number of replicates 2.0, Standard deviation 1.8581405857669444 %) was 97.9% and the inhibition (PRVABC59, Concentration 49.95 uM, Number of replicates 2.0, Standard deviation 2.309253478244507 %) was 87.4%. For the same molecule, the inhibition (PRVABC59, Concentration 50.0 uM, Number of replicates 2.0, Standard deviation 0.36743959706585505 %) was 88.7%, the inhibition (PRVABC59, Concentration 99.01 uM, Number of replicates 2.0, Standard deviation 0.0 %) was 93.4% and the inhibition (PRVABC59, Concentration 99.01 uM, Number of replicates 2.0, Standard deviation 0.012046580828777775 %) was 94.9%. The inhibition (PRVABC59, Concentration 99.01 uM, Number of replicates 2.0, Standard deviation 0.02911571730090177 %) was 93.7%, the inhibition (PRVABC59, Concentration 99.01 uM, Number of replicates 2.0, Standard deviation 0.06378807510947981 %) was 97.6% and the inhibition (PRVABC59, Concentration 99.01 uM, Number of replicates 2.0, Standard deviation 0.067278508515758 %) was 98.8%. The inhibition (PRVABC59, Concentration 99.01 uM, Number of replicates 2.0, Standard deviation 0.0706826251762859 %) was 98.7%, the inhibition (PRVABC59, Concentration 99.01 uM, Number of replicates 2.0, Standard deviation 0.071545792633789 %) was 97.3% and the inhibition (PRVABC59, Concentration 99.01 uM, Number of replicates 2.0, Standard deviation 0.07721572387026257 %) was 95.8%. The inhibition (PRVABC59, Concentration 99.01 uM, Number of replicates 2.0, Standard deviation 0.10372575440882682 %) was 99%, the inhibition (PRVABC59, Concentration 99.01 uM, Number of replicates 2.0, Standard deviation 0.10948739718766008 %) was 97% and the inhibition (PRVABC59, Concentration 99.01 uM, Number of replicates 2.0, Standard deviation 0.11599352189858977 %) was 97.7%. It also gave an inhibition (PRVABC59, Concentration 99.01 uM, Number of replicates 2.0, Standard deviation 0.1471970254873272 %) of 98.8%, an inhibition (PRVABC59, Concentration 99.01 uM, Number of replicates 2.0, Standard deviation 0.27009049224933246 %) of 94.8% and an inhibition (PRVABC59, Concentration 99.01 uM, Number of replicates 2.0, Standard deviation 0.8601032130289737 %) of 94.3%. It also gave an inhibition (PRVABC59, Concentration 99.01 uM, Number of replicates 2.0, Standard deviation 0.9406367368140138 %) of 94.2%, an inhibition (PRVABC59, Concentration 99.01 uM, Number of replicates 2.0, Standard deviation 1.3348561042489029 %) of 88.7% and an inhibition (PRVABC59, Concentration 99.01 uM, Number of replicates 2.0, Standard deviation 1.4059433391708933 %) of 94.2%. It also gave an inhibition (PRVABC59, Concentration 99.01 uM, Number of replicates 2.0, Standard deviation 1.7588979073405244 %) of 89.5%, an inhibition (PRVABC59, Concentration 99.5 uM, Number of replicates 2.0, Standard deviation 0.12741970111728718 %) of 93.3% and an inhibition (PRVABC59, Concentration 99.5 uM, Number of replicates 2.0, Standard deviation 0.16892187143335857 %) of 101%. The inhibition (PRVABC59, Concentration 99.9 uM, Number of replicates 2.0, Standard deviation 1.5690280406728871 %) was 94.6%, the inhibition (PRVABC59, Concentration 100.0 uM, Number of replicates 2.0, Standard deviation 4.458993610342439 %) was 98% and the inhibition (PRVABC59, Concentration 198.0 uM, Number of replicates 2.0, Standard deviation 0.0026488451352126683 %) was 96.7%. For the same molecule, the inhibition (PRVABC59, Concentration 198.0 uM, Number of replicates 2.0, Standard deviation 0.013907785659018856 %) was 98.8%, the inhibition (PRVABC59, Concentration 198.0 uM, Number of replicates 2.0, Standard deviation 0.021082865149513456 %) was 97.6% and the inhibition (PRVABC59, Concentration 198.0 uM, Number of replicates 2.0, Standard deviation 0.03251443916482027 %) was 97.8%. The inhibition (PRVABC59, Concentration 198.0 uM, Number of replicates 2.0, Standard deviation 0.03514709991020475 %) was 97.2%, the inhibition (PRVABC59, Concentration 198.0 uM, Number of replicates 2.0, Standard deviation 0.0599254007371534 %) was 99.1% and the inhibition (PRVABC59, Concentration 198.0 uM, Number of replicates 2.0, Standard deviation 0.06866497124437239 %) was 99.6%. The inhibition (PRVABC59, Concentration 198.0 uM, Number of replicates 2.0, Standard deviation 0.07418384817578288 %) was 97.3%, the inhibition (PRVABC59, Concentration 198.0 uM, Number of replicates 2.0, Standard deviation 0.0745722735316593 %) was 98.9% and the inhibition (PRVABC59, Concentration 198.0 uM, Number of replicates 2.0, Standard deviation 0.07483122376891023 %) was 96.4%. It also gave an inhibition (PRVABC59, Concentration 198.0 uM, Number of replicates 2.0, Standard deviation 0.07712401232790286 %) of 99.5%, an inhibition (PRVABC59, Concentration 198.0 uM, Number of replicates 2.0, Standard deviation 0.08816716098733327 %) of 99.7% and an inhibition (PRVABC59, Concentration 198.0 uM, Number of replicates 2.0, Standard deviation 0.09263944737652126 %) of 98.7%. For the same molecule, the inhibition (PRVABC59, Concentration 198.0 uM, Number of replicates 2.0, Standard deviation 0.09449525741015294 %) was 99.7%, the inhibition (PRVABC59, Concentration 198.0 uM, Number of replicates 2.0, Standard deviation 0.3759148225392137 %) was 97% and the inhibition (PRVABC59, Concentration 198.0 uM, Number of replicates 2.0, Standard deviation 0.4983928899622956 %) was 97.6%. It also gave an inhibition (PRVABC59, Concentration 198.0 uM, Number of replicates 2.0, Standard deviation 0.5225777631622108 %) of 97.2%, an inhibition (PRVABC59, Concentration 198.0 uM, Number of replicates 2.0, Standard deviation 0.6944775623239552 %) of 94.7% and an inhibition (PRVABC59, Concentration 198.0 uM, Number of replicates 2.0, Standard deviation 1.5146538856468006 %) of 93.1%. The inhibition (PRVABC59, Concentration 200.0 uM, Number of replicates 1.0) was 97.4%.
In the case of `CCCC[C@H](NC(C)=O)C(=O)N[C@H](C(=O)Nc1cccc(C(N)=O)c1)c1ccc(OCc2ccccc2)cc1`, the inhibition (PRVABC59, Concentration 49.5 uM, Number of replicates 2.0, Standard deviation 1.5133642763760644 %) is reported as 0.392%, the inhibition (PRVABC59, Concentration 99.01 uM, Number of replicates 2.0, Standard deviation 2.3397962878359877 %) is reported as 3.8% and the inhibition (PRVABC59, Concentration 198.0 uM, Number of replicates 2.0, Standard deviation 2.8724328178638086 %) is reported as 7.97%.
